Test results reported in the supplement of paper PMC11417369.
± gives the standard deviation of the averaged measurements. Whole data set: some 25,000 sequences, median “ln(normalized median fluorescence intensity)” near 7.9, cut for the highest 2% near 11. Shown is part of a subset that was picked to be rich in the highest values.

system: PfAP2-I AP2 domain 3 (GST-tagged); assay: gcPBM binding intensity (ln(normalized median fluorescence intensity)); higher = stronger DNA binding
Method in brief: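 GST-tagged P. falciparum DNA-binding domains produced in E. coli were incubated for 1 h on an Agilent 4 × 180k array of primer-extended double-stranded 36-bp intergenic genomic probes with negative controls. Binding intensity is the highest Masliner-normalised natural-log median intensity across replicate spots of either probe orientation, with bound protein detected by Alexa488 anti-GST antibody at 488 nm.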

“GGTTATAACCCACATGCACACGTAAATAAATATTAT [CACACA_site5992]” was tested. Which “gcPBM binding intensity (ln)” value did it give?
The value was 8.77 ± 0.3.

With TTATAAATTTAAAAAGTGCATAATAATAACAAAAAG as the sequence, how does the “gcPBM binding intensity (ln)” value read?
Its value is 11.2 ± 0.67.

With “ATTTATAATGATTTTTTTAGTAATCTTGTTATTTTT [XGTACX_negctrl_site373]” as the sequence, how does the “gcPBM binding intensity (ln)” value read?
Its value is 7.38 ± 0.54.

For “AGACAAAATGTTTGAAGTACTTTTTATCAAATTAAA [XGTACX_site8885]”, which “gcPBM binding intensity (ln)” value is on record?
The value was 7.66 ± 0.2.

With “TAATAAAAAAAGTGCACACACATAATATTTATATAT [CACACA_site7548]” as the sequence, how does the “gcPBM binding intensity (ln)” value read?
Its value is 9.7 ± 0.18.

Which “gcPBM binding intensity (ln)” value does the source give for “AATTTAATATAATGCACACATAAAAAAAAAAAATTC [CACACA_site1504]” here?
Its value is 11 ± 0.61.

Which “gcPBM binding intensity (ln)” value does the source give for “ACTATTAAGAATAAAGAAATATGTAATTGTATTTAA [CACACA_negctrl_site516]” here?
The value was 7.43 ± 0.59.

Which “gcPBM binding intensity (ln)” value does the source give for TCACATTTTGGACACGTGCACATATATTTGATACAT here?
Its value is 9.48 ± 0.33.

For TTTTATGCGCAATAAGTGCATTTAAAATATATATAT, which “gcPBM binding intensity (ln)” value is on record?
Its value is 11 ± 0.13.

With “TACACCCATAGACACACACACACGCATAAAAAAAAA [CACACA_site8428]” as the sequence, how does the “gcPBM binding intensity (ln)” value read?
Its value is 8.36 ± 0.34.

For “TATCCCTTAGAATACACACCCATATGAGGGTGAACT [CACACA_site5610]”, which “gcPBM binding intensity (ln)” value is on record?
Its value is 7.76 ± 0.26.

“ATATATATATAGTACGCACACATAGTTGTACATTAA [CACACA_site2787]” was tested. Which “gcPBM binding intensity (ln)” value did it give?
The value was 9.21 ± 0.13.

How did the “gcPBM binding intensity (ln)” value turn out when “TTTTAAACAAAAATTTGTACACAATAATTAAATATA [XGTACX_site6755]” was run?
The value was 7.79 ± 0.32.

With “TCAACATTTAAAAATAGTACTCATAAACCTTTCGAA [XGTACX_site4111]” as the sequence, how does the “gcPBM binding intensity (ln)” value read?
The value was 7.42 ± 0.46.

Which “gcPBM binding intensity (ln)” value does the source give for “AAAAAAAAAAAAAGCACACATATAAATATGAATAAA [CACACA_site1393]” here?
Its value is 8.39 ± 0.085.

How did the “gcPBM binding intensity (ln)” value turn out when “AAAAAAAAAAAAAACATACACACATTGAACTTTTAT [CACACA_site3251]” was run?
The value was 8.18 ± 0.54.

For “AAGAACCATATTTAAACACACATACCTATATAAATA [CACACA_site7553]”, which “gcPBM binding intensity (ln)” value is on record?
Its value is 7.68 ± 0.53.

How did the “gcPBM binding intensity (ln)” value turn out when “ATATATATATAATTATATAAAATATATCATATGTTA [XGTACX_negctrl_site47]” was run?
The value was 8.76 ± 0.16.

Which “gcPBM binding intensity (ln)” value does the source give for “CTTATATATACGTGCACACATATATATAAGATATAT [CACACA_site1752]” here?
The value was 11.03 ± 0.11.

How did the “gcPBM binding intensity (ln)” value turn out when “AATAGCTAGCTGTGCACACAAACATATTTTCCAAAT [CACACA_site880]” was run?
The value was 9.55 ± 0.16.

With “ATAAATAAGATACGTACACACATATACAAAATATAC [CACACA_site3661]” as the sequence, how does the “gcPBM binding intensity (ln)” value read?
Its value is 8.14 ± 0.26.

“TTCTTATTTAATGTATCACACACGAGAATAAAAAAT [CACACA_site8992]” was tested. Which “gcPBM binding intensity (ln)” value did it give?
Its value is 7.98 ± 0.48.

For TACGTCTTTTTTTTGGTGCATAATTTTTTTGTACAA, which “gcPBM binding intensity (ln)” value is on record?
Its value is 11.2 ± 0.44.

Which “gcPBM binding intensity (ln)” value does the source give for “TTGTGTAAATGTTAAGTGCATTTGGTAAAATATAAA [GTGCAC_site9699]” here?
Its value is 9.51 ± 0.11.

“TGCAAAAAATTCCACACACACACACGCATATAAATA [CACACA_site6696]” was tested. Which “gcPBM binding intensity (ln)” value did it give?
The value was 7.95 ± 0.38.
